These results are taken from PubChem BioAssay (Tox21).

Values without a mark were called inactive. Results filed as inconclusive are left out. The source made the active and inactive calls. Unless noted, calls come from the whole dose curve; as a rule, active = well fitted curve in the direction sought with a large enough effect in the repeat runs; inconclusive = weak or mixed curves; inactive = no such curve, though single readings can be large; an effect the other way counts as inactive or inconclusive.

Experiment [1] deals with Progesterone receptor (Homo sapiens) (UniProt P06401). The experiment in a line: qHTS assay to identify small molecule agonists of the progesterone receptor (PR) signaling pathway (AID 1346784; calls by dose curve; note: nearly all actives have a fitted effect of over 30% in size). Put shortly:
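Compounds were tested for PR agonism in HEK 293T cells bearing a beta-lactamase gene under UAS control. Treatment lasted 16 hr at 37C; signal came from fluorescence of a FRET substrate.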
In general terms: qHTS replaces the single test concentration by a dilution series.

The target is the same in experiment [2]. Briefly: qHTS assay to identify small molecule antagonists of the progesterone receptor (PR) signaling pathway (AID 1346795; active = well fitted inhibition curve with a large enough effect in the signal ratio in the repeat runs, not every such curve was filed as active; the % refers to the signal ratio; note: potency is the fitted concentration of half-maximal effect). An outline of the steps:
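In HEK293T cells bearing the PR-UAS-bla reporter, compound effects on promegestone-driven (1 nM) beta-lactamase expression are assessed after 16 hr using a fluorescent FRET substrate incubated 2 hr at room temperature.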

A short description of experiment [3]: qHTS assay to identify small molecule antagonists of the progesterone receptor (PR) signaling pathway - cell viability counter screen (AID 1346798). Note: series mostly up to about 92 µM; nearly all actives have a fitted effect of over 50% in size. An outline of the steps: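 Following a 4 hr attachment, PR-UAS-bla HEK293T cells in charcoal-stripped FBS medium were exposed to compounds with R5020 for 16 hr; CellTiter-Glo was added and luminescence read after 30 min at room temperature.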

The nature of experiment [4]: qHTS assay to identify small molecule agonists of the progesterone receptor (PR) signaling pathway - cell viability counter screen (AID 1346799; calls by dose curve; note: nearly all actives have a fitted effect of over 45% in size). An outline of the steps:
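Here, 3,000 PR-UAS-bla HEK293T cells per well were treated with compounds for 16 hr after a 6 hr preincubation at 37C and 5% CO2; cell viability is the CellTiter-Glo luminescence signal.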

A short description of experiment [5]: qHTS assay to identify small molecule antagonists of the TGF-beta/Smad signaling pathway - cell viability counter screen (AID 1346824). Note: nearly all actives have a fitted effect of over 50% in size. Put shortly: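 Cytotoxicity counter-screen run in the same wells as the beta-lactamase Smad reporter read: CellTiter-Glo luminescence after 30 min at room temperature. HEK 293T SBE-bla cells had 5 hr compound exposure at 37 C with TGF-beta1 (0.25 ng/mL stock).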

The nature of experiment [6]: qHTS assay to identify small molecule agonists of the TGF-beta/Smad signaling pathway - cell viability counter screen (AID 1346829). Note: top concentration of the series differs between compounds; nearly all actives have a fitted effect of over 45% in size. An outline of the steps:
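CellTiter-Glo luminescence readout; SBE-bla HEK 293T cells, overnight plating, compound 5 hr at 37 C/5% CO2, then bla substrate 2 hr RT, then CellTiter-Glo 30 min RT.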

Experiment [7] is described as follows: qHTS assay to identify small molecule agonists of the TGF-beta/Smad signaling pathway (AID 1346859; active = well fitted activation curve with a large enough effect in the signal ratio in the repeat runs, not every such curve was filed as active; the % refers to the signal ratio; note: series mostly up to about 77 µM). An outline of the steps:
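Each well held 4,000 SBE-bla HEK 293T cells incubated overnight before compound addition; 5 hr later the cleavable FRET substrate went on for 2 hr at room temperature, and fluorescence was read at two emissions.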

Experiment [8] concerns the target Thyrotropin-releasing hormone receptor (Homo sapiens) (UniProt P34981). Briefly: qHTS assay to identify small molecule antagonists of the thyrotropin-releasing hormone receptor (TRHR) signaling pathway (AID 1346877; active = well fitted inhibition curve with a large enough effect in the repeat runs, not every such curve was filed as active; note: series mostly up to about 51 µM). Put shortly:
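In this cell-based calcium flux format, HEK293 cells expressing TRHR received test compound for 5 min before the agonist TRH (1 nM final). Dye loading lasted 2 h at 37 °C.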

Experiment [9] shares this target. Briefly: qHTS assay to identify small molecule agonists of the thyrotropin-releasing hormone receptor (TRHR) signaling pathway (AID 1346891; calls by dose curve; note: series mostly up to about 58 µM). Put shortly:
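Screening of agonists relied on calcium signalling in HEK293 cells expressing human TRHR: dye loading 2 h at 37 °C preceded compound addition and a 3-min fluorescence time course.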

Experiment [10] in a line: Human pregnane X receptor (PXR) small molecule agonists, qHTS cell viability counter screen (AID 1346977). Note: nearly all actives have a fitted effect of over 50% in size. Note: potency is the fitted concentration of half-maximal effect. An outline of the steps: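 Tox21 qHTS format; PXR-Luc HepG2, 2,000/well, charcoal-stripped FBS 5%. Cpd exposure 24hr. Read: CellTiter-Fluor fluorescence, multiplexed with luciferase.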
Experiment [11] can be described thus: Caspase-3/7 induction in HepG2 cells by small molecules, qHTS assay (AID 1346978). Note: nearly all actives have a fitted effect of over 15% in size. Put shortly: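 Caspase-3/7 induction was measured by Caspase-Glo 3/7 luminescence (30 min, room temperature) after a 17 hr compound exposure of wild-type HepG2 cells seeded at 2,000 per well and pre-incubated 5 hr.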
Experiment [12] can be described thus: Caspase-3/7 induction in CHO-K1 cells by small molecules, qHTS cell viability counter screen (AID 1346979). Note: nearly all actives have a fitted effect of over 35% in size. Note: potency is the fitted concentration of half-maximal effect. Put shortly:
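CellTiter-Fluor viability check, qHTS format: wild-type CHO-K1, 16hr compound treatment, 1hr reagent incubation, fluorescence read.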

Experiment [13] is described as follows: Caspase-3/7 induction in CHO-K1 cells by small molecules, qHTS assay (AID 1346980). Note: nearly all actives have a fitted effect of over 15% in size. Put shortly: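 Luminescent Caspase-Glo 3/7 read (30min, room temperature) quantified apoptosis induction. Cells were wild-type CHO-K1, treated with compound for 17hr at 37 C and 5% CO2.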
Experiment [14] in a line: Caspase-3/7 induction in HepG2 cells by small molecules, qHTS cell viability counter screen (AID 1346981). Note: nearly all actives have a fitted effect of over 30% in size. Note: potency is the fitted concentration of half-maximal effect. An outline of the steps: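 Counter screen for cytotoxicity: HepG2 exposed 16 hr to compounds, then CellTiter-Fluor viability signal (fluorescence, 1 hr reagent incubation).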
The target of experiment [15] is Nuclear receptor subfamily 1 group I member 2 (Homo sapiens) (UniProt O75469). Briefly: Human pregnane X receptor (PXR) small molecule agonists, qHTS assay (AID 1346982). Note: nearly all actives have a fitted effect of over 35% in size. Put shortly:
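Luminescence (ONE-Glo, 30 min RT) after 24 hr compound exposure of PXR-Luc HepG2 cells; cells rested 5 hr post-plating in 5% charcoal-stripped FBS medium.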

Experiment [16] deals with Cytochrome P450 2D6 (Homo sapiens) (UniProt P10635). Briefly: Cytochrome P450 Family 2 Subfamily D Member 6 (CYP2D6) small molecule antagonists: luciferase reporter qHTS assay (AID 1671196). Note: series mostly up to about 120 µM; nearly all actives have a fitted effect of over 50% in size. An outline of the steps:
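Inhibition of CYP2D6 was gauged by loss of luminescence, since light produced tracks the luciferin generated from a proluciferin substrate. A 10 min room-temperature preincubation preceded 1 h NADPH-supported turnover.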

In experiment [17] the target is Nuclear receptor subfamily 1 group I member 2 (Rattus norvegicus) (UniProt Q9R1A7). The experiment in a line: Rat pregnane X receptor (rPXR) activation by small molecules, qHTS assay (AID 1346983). Note: nearly all actives have a fitted effect of over 20% in size. Particulars: rPXR luciferase reporter cells, One-Glo luminescence, 24 h; max activation: stronger effect = higher value. An outline of the steps:
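Luminescent readout (One-Glo luciferase, 30 min room temperature) followed 24 hr compound treatment at 37 C of rPXR cells plated 2,000 per well and preincubated 5hr; qHTS format with compounds delivered in DMSO.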

In experiment [18] the target is Nuclear receptor subfamily 1 group I member 2 (Homo sapiens) (UniProt O75469). Briefly: CYP3A4 induction through human pregnane X receptor (PXR) by small molecules, qHTS assay (AID 1346984). Note: nearly all actives have a fitted effect of over 40% in size. Put shortly:
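DPX-2 reporter cells; 24h cpd, 37C; Luciferin-IPA 3uM final x3h; One-Glo 30 min RT; lumi read.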

Experiment [19] deals with Cytochrome P450 2C19 (Homo sapiens) (UniProt P33261). The experiment in a line: Cytochrome P450 Family 2 Subfamily C Member 19 (CYP2C19) small molecule antagonists: luciferase reporter qHTS assay (AID 1671197). Note: nearly all actives have a fitted effect of over 65% in size. Note: potency is the fitted concentration of half-maximal effect. An outline of the steps:
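Enzyme-substrate mix with proluciferin substrate (P450-Glo CYP2C19 system) preincubated with compounds 10 min at room temperature; NADPH regeneration solution added, 37C for 1 h; detection reagent stops reaction, luminescence read after 20 min. Ketoconazole positive control.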
(Reporter assays use an easily measured gene product as a stand-in for the process of interest.)
% is set by controls: 0 for no effect and ±100 for the full control effect.

Nuclear receptor subfamily 1 group I member 2 (Homo sapiens), sequence (O75469 whole entry, looked up): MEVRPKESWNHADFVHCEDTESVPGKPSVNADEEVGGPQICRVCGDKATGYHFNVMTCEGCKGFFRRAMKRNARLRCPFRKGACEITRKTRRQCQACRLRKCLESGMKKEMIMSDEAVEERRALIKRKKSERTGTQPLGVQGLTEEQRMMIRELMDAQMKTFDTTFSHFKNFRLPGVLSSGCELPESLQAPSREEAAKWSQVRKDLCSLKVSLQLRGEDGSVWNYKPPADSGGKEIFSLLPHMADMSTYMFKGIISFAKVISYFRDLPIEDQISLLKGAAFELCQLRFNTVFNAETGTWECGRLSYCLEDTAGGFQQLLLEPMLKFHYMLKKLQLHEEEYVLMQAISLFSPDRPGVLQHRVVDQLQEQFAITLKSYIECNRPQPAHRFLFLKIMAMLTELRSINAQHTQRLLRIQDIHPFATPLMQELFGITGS
Cytochrome P450 2D6 (Homo sapiens), sequence (P10635 whole entry, looked up): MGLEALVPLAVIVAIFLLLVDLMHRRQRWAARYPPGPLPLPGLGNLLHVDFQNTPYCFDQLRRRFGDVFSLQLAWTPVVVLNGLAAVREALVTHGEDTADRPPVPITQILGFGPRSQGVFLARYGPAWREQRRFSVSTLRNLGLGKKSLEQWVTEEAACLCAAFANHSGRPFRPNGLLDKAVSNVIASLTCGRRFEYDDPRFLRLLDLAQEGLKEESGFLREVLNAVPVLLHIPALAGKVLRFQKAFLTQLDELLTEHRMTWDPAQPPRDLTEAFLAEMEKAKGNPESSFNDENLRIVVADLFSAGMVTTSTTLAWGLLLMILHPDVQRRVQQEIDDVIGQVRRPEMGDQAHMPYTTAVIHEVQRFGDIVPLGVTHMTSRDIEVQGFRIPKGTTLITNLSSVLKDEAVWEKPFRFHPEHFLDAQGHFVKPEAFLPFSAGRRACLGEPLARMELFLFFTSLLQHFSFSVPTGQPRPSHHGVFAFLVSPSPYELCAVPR
Thyrotropin-releasing hormone receptor (Homo sapiens), sequence (P34981 whole entry, looked up): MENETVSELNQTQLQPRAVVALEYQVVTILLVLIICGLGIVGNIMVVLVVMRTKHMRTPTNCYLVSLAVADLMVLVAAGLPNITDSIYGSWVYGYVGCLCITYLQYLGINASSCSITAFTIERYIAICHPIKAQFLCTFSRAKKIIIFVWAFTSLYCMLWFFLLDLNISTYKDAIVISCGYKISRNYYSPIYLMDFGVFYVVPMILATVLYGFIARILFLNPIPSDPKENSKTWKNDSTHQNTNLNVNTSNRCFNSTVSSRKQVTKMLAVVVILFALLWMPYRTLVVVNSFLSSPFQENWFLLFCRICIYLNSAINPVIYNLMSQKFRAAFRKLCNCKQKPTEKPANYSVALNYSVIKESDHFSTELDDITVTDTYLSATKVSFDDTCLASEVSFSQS
Progesterone receptor (Homo sapiens), sequence (P06401 whole entry, looked up): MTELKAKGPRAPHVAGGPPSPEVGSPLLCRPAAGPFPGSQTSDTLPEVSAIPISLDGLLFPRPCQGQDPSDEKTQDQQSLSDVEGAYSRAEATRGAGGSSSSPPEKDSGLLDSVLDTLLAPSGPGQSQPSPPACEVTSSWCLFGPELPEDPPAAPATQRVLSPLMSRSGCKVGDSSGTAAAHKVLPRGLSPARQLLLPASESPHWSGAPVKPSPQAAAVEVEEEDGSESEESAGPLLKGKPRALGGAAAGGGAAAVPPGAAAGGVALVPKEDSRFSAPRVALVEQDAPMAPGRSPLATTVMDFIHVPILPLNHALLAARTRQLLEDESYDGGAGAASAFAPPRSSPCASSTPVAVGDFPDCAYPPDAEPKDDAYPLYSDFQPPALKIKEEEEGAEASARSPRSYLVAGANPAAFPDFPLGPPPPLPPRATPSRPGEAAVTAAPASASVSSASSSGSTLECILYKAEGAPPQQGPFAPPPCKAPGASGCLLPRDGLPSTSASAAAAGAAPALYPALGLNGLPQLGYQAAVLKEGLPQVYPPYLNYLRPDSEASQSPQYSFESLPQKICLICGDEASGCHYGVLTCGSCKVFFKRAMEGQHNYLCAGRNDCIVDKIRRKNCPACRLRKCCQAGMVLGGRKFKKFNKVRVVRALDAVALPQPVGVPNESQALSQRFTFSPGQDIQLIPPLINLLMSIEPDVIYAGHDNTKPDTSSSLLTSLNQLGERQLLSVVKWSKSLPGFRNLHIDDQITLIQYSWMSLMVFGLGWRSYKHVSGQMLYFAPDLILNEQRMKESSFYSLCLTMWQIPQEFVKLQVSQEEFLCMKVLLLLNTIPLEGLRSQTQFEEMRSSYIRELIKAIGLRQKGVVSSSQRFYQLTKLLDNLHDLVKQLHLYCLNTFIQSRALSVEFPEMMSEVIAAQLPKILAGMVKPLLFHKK
Cytochrome P450 2C19 (Homo sapiens), sequence (P33261 whole entry, looked up): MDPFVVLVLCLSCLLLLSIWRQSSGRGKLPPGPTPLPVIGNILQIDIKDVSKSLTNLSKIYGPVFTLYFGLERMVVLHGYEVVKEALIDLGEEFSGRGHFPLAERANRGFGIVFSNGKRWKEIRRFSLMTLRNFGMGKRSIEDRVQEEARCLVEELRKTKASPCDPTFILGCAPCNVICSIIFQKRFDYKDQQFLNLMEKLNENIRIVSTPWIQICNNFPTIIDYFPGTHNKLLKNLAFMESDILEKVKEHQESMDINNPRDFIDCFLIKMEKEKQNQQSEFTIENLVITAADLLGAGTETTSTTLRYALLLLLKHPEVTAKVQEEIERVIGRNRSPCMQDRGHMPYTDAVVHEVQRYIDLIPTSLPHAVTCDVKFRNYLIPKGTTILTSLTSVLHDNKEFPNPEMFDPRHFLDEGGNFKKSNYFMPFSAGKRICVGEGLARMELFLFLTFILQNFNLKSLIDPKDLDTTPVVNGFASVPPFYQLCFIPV
Nuclear receptor subfamily 1 group I member 2 (Rattus norvegicus), sequence (Q9R1A7 whole entry, looked up): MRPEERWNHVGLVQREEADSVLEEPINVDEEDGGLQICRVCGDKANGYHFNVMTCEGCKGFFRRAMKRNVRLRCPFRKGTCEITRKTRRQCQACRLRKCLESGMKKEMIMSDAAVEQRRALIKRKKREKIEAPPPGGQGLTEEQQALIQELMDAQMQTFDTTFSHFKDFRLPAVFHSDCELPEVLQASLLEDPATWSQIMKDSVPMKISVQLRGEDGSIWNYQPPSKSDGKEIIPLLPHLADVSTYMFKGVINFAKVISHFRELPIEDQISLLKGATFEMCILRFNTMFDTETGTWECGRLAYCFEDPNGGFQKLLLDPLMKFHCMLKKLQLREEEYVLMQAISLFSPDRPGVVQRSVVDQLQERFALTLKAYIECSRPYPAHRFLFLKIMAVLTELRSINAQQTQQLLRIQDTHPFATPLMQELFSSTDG

In the case of `CC(C)CCCCCCOC(=O)c1ccc(C(=O)OCCCCCCC(C)C)c(C(=O)OCCCCCCC(C)C)c1`, the result in experiment [1], in [7], in experiment [8] and in experiment [11] was inactive. The Potency result in [2], in experiment [3], in experiment [4], in experiment [5], in experiment [6] and in [9] was “inactive” throughout. The Potency entry in experiment [10], in experiment [12], in [13], in [14], in [15] and in experiment [16] was “inactive” throughout.
Consider `C=Cc1c(C)c2cc3[nH]c(cc4nc(cc5nc(cc1[nH]2)C(C)=C5CCC(=O)O)C(CCC(=O)O)=C4C)c(C)c3C=C`, for which the call in [1], in [7], in experiment [8] and in [11] was inactive. For the same compound, the Potency entry in [2], in experiment [3], in [4], in [5], in [6] and in experiment [9] was “inactive” in each case. Further, the Potency entry in experiment [13], in [15] and in [18] was “inactive” in each case. For the same compound, the values for the Potency in experiment [10], in experiment [12] and in experiment [14] were 15 µM (active), 21.1 µM (active) and 13.3 µM (active), respectively. In [17], the max activation was -1.27%.
On to `O=C(Cl)c1c(Cl)cccc1Cl`, for which the compound was called inactive in experiment [1], in experiment [7] and in experiment [8]. Also, the Potency entry in experiment [2], in [3], in [4], in [5], in experiment [6] and in experiment [9] was “inactive” in each case. The Potency result in experiment [10], in experiment [12], in [13], in experiment [14], in experiment [15] and in experiment [16] was “inactive” in each case. In addition, the Potency in [19] was 36 µM (active).
For `C=CC(C)(CCC=C(C)C)OC(=O)c1ccccc1` (centres undefined), the compound was classed as inactive in [1], in experiment [7], in experiment [8] and in [11]. For the same compound, the Potency entry in experiment [2], in experiment [3], in experiment [4], in experiment [5], in [6] and in experiment [9] was “inactive” throughout. The Potency entry in [10], in [12], in experiment [13] and in [16] was “inactive” each time. Moreover, the Potency in experiment [19] is 15.9 µM (active).
With `C1=Cc2ccccc2C1`, the result in experiment [1], in [7], in [8] and in [11] was inactive. The Potency entry in experiment [2], in [3], in experiment [4], in experiment [5], in experiment [6] and in experiment [9] was “inactive” throughout. In addition, the Potency result in experiment [10], in [12], in experiment [13], in experiment [14] and in [15] was “inactive” each time. Moreover, the Potency in experiment [19] is 39.9 µM (active).
In the case of `CCCCOC(=O)c1ccccc1C(=O)OCC(CC)CCCC` (centres undefined), the call in experiment [1], in experiment [7], in experiment [8] and in experiment [11] was inactive. Also, the figures for the Potency in [2] and in experiment [19] were 48.6 µM (active) and 6.33 µM (active), respectively. In addition, the Potency result in experiment [3], in experiment [4], in [5], in experiment [6], in experiment [9] and in [10] was “inactive” in each case. The Potency entry in experiment [12], in experiment [13], in experiment [14], in [15] and in experiment [16] was “inactive” throughout.
For `C=CCCCCCC`, the result in experiment [1], in [7] and in experiment [8] was inactive. Besides, the Potency entry in experiment [2], in experiment [3], in experiment [4], in experiment [5], in experiment [6] and in experiment [9] was “inactive” throughout. The Potency entry in experiment [10], in experiment [12], in [13], in experiment [14], in [15] and in [16] was “inactive” throughout.
Consider `COc1ccc(C(C)=O)cc1`, for which the outcome in experiment [1], in experiment [7], in experiment [8] and in experiment [11] was inactive. In addition, the Potency entry in [2], in experiment [3], in [4], in [5], in [6] and in [9] was “inactive” in each case. The Potency entry in experiment [10], in experiment [12], in experiment [13], in [14], in experiment [15] and in experiment [16] was “inactive” each time. Moreover, the Potency entry in experiment [19] is “inactive”.
